Source: PubChem BioAssay
VACV E9 pol inh: blocks vaccinia virus processive DNA synthesis. AID 493162. normalized absorbance, % (test concentration not listed). 46,000 tested, 0.94% active. in vitro processive DNA synthesis, absorbance read-out; stronger effect = lower value; in the data active = normalized absorbance mostly below about 85%, no sharp cut-off; inactive = mostly above about 86%
Active calls of the source: *. The entries come from a sample that favours hits as a whole.

SMILES | VACV E9 pol inh
Nc1nccc(-c2ccco2)n1 | 98
CC1CCN(C(=O)CSc2nc(-c3ccco3)nc3c2c(=O)n(C)c(=O)n3C)CC1 | 98
O=C(O)c1cc(-c2cccs2)nc2ccc(Br)cc12 | 34*
CCCc1nc2ccccc2n1CC | 101
CC1CCCN(CCCNC(=O)c2coc3nc4ccccc4nc23)C1 (configuration not stated) | 60*
COc1ccc(CC2S/C(=N/c3ccccn3)NC2=O)cc1 (configuration not stated) | 101
Cc1cccc(-n2ncc3ccccc3c2=O)c1 | 96
O=C1c2ccccc2S(=O)(=O)N1Cc1cccc(Cl)c1 | 103
O=C(/C=C/c1ccc(Br)o1)Nc1ccc(F)cc1F | 98
Cc1c(C(=O)NCc2ccco2)cc(-c2ccccc2)n1CCSCc1c(F)cccc1Cl | 100
Cc1csc2sc(COC(=O)Nc3ccccc3)c(C)c12 | 99
CN(C)S(=O)(=O)c1ccc(C#N)cc1 | 100
CC1CCN(S(=O)(=O)c2ccc3c(c2)OCC(=O)N3)CC1 | 94
O=S1(=O)CC2N=C(Nc3ccc(Cl)c(Cl)c3)SC2C1 (configuration not stated) | 102
Cc1cccc(C(=O)Nc2nc3c(s2)C(=O)CC(C)(C)C3)c1 | 100
O=C(NC1CCCCC1)c1cc2c(=O)[nH]c3ccccc3c2s1 | 100
COc1cc2cc(C)nc(Cc3cccc4ccccc34)c2cc1OC | 100
COc1cc(NC(=O)CN2C(=O)COc3cc(S(=O)(=O)N4CCOCC4)ccc32)cc(OC)c1 | 88
CCOC(=O)c1ccc(NC(=O)CCn2c(=O)sc3ccccc32)cc1 | 99
O=C(Nc1csc2ccccc12)N1CCOCC1 | 108
O=C(COc1ccccc1)Nc1nnc(-c2ccc(F)cc2)s1 | 98
COc1ccc(-c2cc(=NCCc3ccccc3)c3cc(C)ccc3o2)cc1 | 41*
CC(C)Nc1ccc(Nc2ccnc3cc4ccccc4cc23)cc1 | 10*
Cc1nc(N2CCC(C)CC2)c2c(C)c(C(=O)N3CCN(c4ccc(F)cc4)CC3)sc2n1 | 104
O=C(c1cnoc1)c1cc(Cl)cc(Cl)c1O | 94
SMILES | VACV E9 pol inh
COC(=O)C(NC(=O)c1cn(C)nc1C(F)(F)F)c1ccccc1 (configuration not stated) | 101
O=C(O)c1nn(Cc2ccccc2)nc1C(=O)O | 99
Cc1cc(C)cc(OCC(=O)OCC(=O)NC23CC4CC(CC(C4)C2)C3)c1 | 108
Cc1ccc2c(c1)c1cccc3c1n2CCN3CCC(N)=O | 63*
Cc1oc(-c2cccc(Cl)c2)nc1CN1CCC(C(=O)NCc2ccc(Cl)cc2)CC1 | 95
COc1ccc(-c2cc(=O)c3cc(OC(=O)Cc4ccccc4)ccc3o2)cc1 | 100
Cc1cc(OC(=O)N(C)C)nc(-c2ccc(F)c(Cl)c2)n1 | 98
O=C(O)CCC(=O)c1ccc2c(c1)CCC2 | 104
O=C(COC(=O)CCC1CCCC1)Nc1ncc(C(F)(F)F)cc1Cl | 102
CCOC(=O)c1cnn(-c2ccccn2)c1N | 101
Cc1cccc(N(C)C(=O)CCS(=O)(=O)c2ccc3c(c2)SC(C)C(=O)N3)c1 (configuration not stated) | 88
COC(=O)Cc1c(C)c2ccc3c(c2oc1=O)CN(Cc1cccc(OC)c1)CO3 | 93
Cc1nnc(N2C(=N)S/C(=C\c3ccccc3Cl)C2=O)s1 | 100
CC(C)c1ccc2c(c1)c1c3c(cncn32)CCC1 | 100
Nc1cc(=O)[nH]c(SCC(=O)NC2CCCCC2)n1 | 100
Cc1ccc2oc(=O)c3cc(C(=O)NCCN4CCCCC4C)sc3c2c1 (configuration not stated) | 62*
CC(C)=CCOc1cc(C)cc2oc(=O)cc(-c3ccccc3)c12 | 100
CCN(CC)C(=O)c1ccc[n+](CC(N)=O)c1 | 100
Cc1ccc(C2=CC(c3ccccc3)SC(N)=N2)cc1 (configuration not stated) | 101
Cc1ccc2oc(=O)c3cc(C(=O)NCCCN4CCCCCC4)sc3c2c1 | 68*
CCN1CN=C(Nc2nc(C)c3cc(C)ccc3n2)NC1 | 49*
Cc1nnc(SCc2ccc(F)cc2Cl)c2cc3occc3n12 | 72*
Cc1ccc(CNC(=O)c2oc3ccccc3c2-n2cccc2)cc1 | 108
NC(=O)Cn1c(=O)n(CCC(=O)NCCc2ccc(Cl)cc2)c(=O)c2sccc21 | 80
Cc1ccccc1C(=O)OCC(=O)c1sc2ccc(Cl)cc2c1C | 101
SMILES | VACV E9 pol inh
CCc1ccc(Nc2c3c(nc4ccccc24)CCC3)cc1 | 86
CCc1cc(=O)oc2cc(C)c3c(C(C)(C)C)coc3c12 | 98
CC1(C)OC(c2ccccc2)=NC1=O | 100
Cc1nc2ccccc2c2oc(C(=O)NCCN3CCN(C)CC3)cc12 | 62*
CCOc1cc(/C=C2/SC(=N)N(c3nccs3)C2=O)ccc1OCCN1CCOCC1 | 100
Cc1cc(C(=O)Nc2cccc(Cl)c2)on1 | 102
CCc1cc2c(=O)c(-c3ccccc3)coc2cc1O | 98
O=C(CNC(=O)c1ccc(Cl)cc1)c1ccc(Cl)cc1 | 103
O=C(/C=C/c1ccccc1)/C=C/c1ccco1 | 78
